Test results published in PubChem BioAssay AID463173 (ICCB-Longwood Screening Facility, Harvard Medical School, 2010).
About 4,300 (8.3%) of roughly 52,000 compounds were called active. Rule as the data show it: active = survival mostly below about 52% (no sharp cut-off); inactive = mostly above about 56%. What follows is part of a selection rich in actives, with near analogues and random picks from the rest.

Test system: DeltatarO mutant
Test: S. aureus survival, RN4220 and DeltatarO strains – OD600, teichoic acid synthesis inhibitors, primary screen (AID 463173)
Details: S. aureus RN4220 wild type/DeltatarO growth, OD600, 18 h, active compounds read low, screened at 18.75 µg/mL (by protocol)

SMILES | survival
Cn1nnc(C(O)CNCc2ccc(F)cc2)n1 (stereo unspecified) | 105% (inactive)
Cc1nn(-c2ccccc2)c2sc(C(=O)N(Cc3ccco3)C(C)C(=O)NC3CCCCC3)cc12 (stereo unspecified) | 60% (active)
Fc1ccc(Cc2cn3cc(-c4ccccc4)nc3s2)cc1 | 51% (active)
CCN(c1ccccc1)S(=O)(=O)c1nnc(NC(=O)COc2cccc(C)c2)s1 | 107% (inactive)
Cc1nc2sccn2c(=O)c1S(=O)(=O)Nc1ccc(N2CCOCC2)cc1 | 62% (inactive)
CSc1nc2sc3c(c2c(=O)n1-c1ccccc1C)CCCC3 | 97% (inactive)
Cc1ccc2oc(C(=O)Nc3c(C(=O)Nc4ccccc4)oc4ccccc34)cc(=O)c2c1 | 73% (inactive)
COC(=O)c1c(C)sc(-c2c(-c3ccc(OC)c(F)c3)[nH]c3c2c(=O)n(C)c(=O)n3C)c1O | 120% (inactive)
COc1ccccc1CNC(=O)c1ccc2c(c1)nc(C)n2-c1cccc(C)c1 | 74% (inactive)
COc1ccc2c(c1)-c1nc(NC(=O)c3ccccc3F)sc1CC2 | 2% (active)
CCN(CCCNC(=O)CSc1cc(=O)n(C)c2cc(Cl)ccc12)c1cccc(C)c1 | 90% (inactive)
CCOC(=O)c1ccccc1NC(=O)n1ncc2cc(Cl)ccc21 | 85% (inactive)
CCc1ccc(S(=O)(=O)c2cn(CC)c3cc(N4CCCCC4)c(F)cc3c2=O)cc1 | 83% (inactive)
Cc1cccc(NC(=O)c2ccc(-c3ccccc3)s2)c1 | 82% (inactive)
Cc1ccc(NC(=O)/C(C#N)=C/c2ccc(C(C)C)cc2)cc1C | 81% (inactive)
CCn1c(CN2CCCCC2)nc2cc(NC(=O)COc3cc(C)ccc3C(C)C)ccc21 | 73% (inactive)
CCOc1ccc(NC(=O)c2cnc3sc(N4CCOCC4)nn3c2=O)cc1 | 97% (inactive)
COc1ccc(OCc2ccc(-c3nc(C#N)c(N4CCN(C)CC4)o3)o2)cc1 | 52% (inactive)
COc1cccc(CC(=O)Nc2ccc(-c3nc4ccccc4s3)cc2Cl)c1 | 69% (inactive)
Cc1cc(C)cc(NC(=O)C2CCCN2S(=O)(=O)c2ccc3c(c2)CCCC(=O)N3)c1 (stereo unspecified) | 83% (inactive)
C=C(C)CSc1nc2sc3c(c2c(=O)n1-c1ccccc1)CC(C(C)C)OC3 (stereo unspecified) | 76% (inactive)
COc1ccc(C(=O)Nc2ccccc2)cc1S(=O)(=O)Nc1ccc(Br)cc1 | 78% (inactive)

SMILES | survival
CCCCS(=O)(=O)c1oc(-c2ccc(F)cc2)nc1S(=O)(=O)c1ccccc1 | 4% (active)
CCCSc1ncnc2c1c(-c1ccccc1)cn2-c1ccccc1OC | 2% (active)
Cc1c(Cl)ccc2sc(N3CCN(C(=O)CS(=O)(=O)c4ccccc4)CC3)nc12 | 106% (inactive)
CC(C)c1ccc(/C=C(\C#N)c2nc(-c3ccc(O)cc3)cs2)cc1 | -1% (active)
CCCOc1cccc(C(=O)Nc2cccc(NC(=O)c3ccc(Cl)cc3Cl)c2)c1 | 88% (inactive)
O=C(CCn1c(=O)c2cccn2c2ccc(F)cc21)NCCc1ccccc1Cl | 52% (inactive)
CN(C)CCCN(C(=O)c1cccs1)c1nc2ccc(F)cc2s1 | 92% (inactive)
Cc1cc(C)c2c(-n3cccc3)c(C(=O)NCCCN3CCCCC3C)sc2n1 (stereo unspecified) | 93% (inactive)
CCC(=O)C1C(=O)CC(C)(C)CC1=O | 103% (inactive)
COc1ccc(CCN2C(=O)c3[nH]nc(-c4ccccc4O)c3C2c2ccccc2)cc1 (stereo unspecified) | 22% (active)
O=C(COc1ccc2oc3c(c2c1)CCCC3)Nc1ccc(Br)cc1 | 89% (inactive)
O=[N+]([O-])c1cc(-c2nc(-c3ccccn3)no2)ccc1NCc1ccccc1 | 39% (active)
CC(=O)Nc1ccc(Nc2ncnc3sc4c(c23)CCCC4)cc1 | 76% (inactive)
CC(=O)Nc1ccc(NC(=O)CC(C)n2ccc(C)n2)cc1 (stereo unspecified) | 52% (active)
O=c1oc2ccccc2cc1-c1cn2cc(Cc3ccc(Br)cc3)sc2n1 | 66% (inactive)
CCOc1ccc(-c2cnc(NCc3ccc(OC)cc3OC)n2C)cc1 | 37% (active)
O=C(Nc1ccccc1O)c1ccccn1 | 77% (inactive)
O=C(Nc1ccc(C(=O)N2CCN(c3ccc(Cl)cc3)CC2)cc1)c1nsc2ccccc12 | 72% (inactive)
COc1ccc(NC(=O)N2CCc3c(sc4c3CCCC4)C2c2ccccc2OC)cc1 (stereo unspecified) | 54% (active)
COc1cccc(Cn2c(=O)n(CCc3ccccc3)c(=O)c3c2c2cc(OC)ccc2n3C)c1 | 81% (inactive)
COc1ccccc1NC(=O)c1cc(S(=O)(=O)N2CCc3ccccc32)ccc1F | 81% (inactive)
CN(c1ccccc1)S(=O)(=O)c1ccc(NC(=O)c2nc(S(C)(=O)=O)ncc2Cl)cc1 | -1% (active)

SMILES | survival
O=C(Nc1nnc(S(=O)(=O)N2CCOCC2)s1)c1cccc(Br)c1 | 42% (active)
Cc1cccc(NC(=O)CSc2nc(C)cc(C)c2C(=O)Nc2ccc(Cl)cc2)c1 | 44% (inactive)
CC1CCN(c2nc3ccc(C(=O)N4CCN(c5ccccc5)CC4)cc3s2)CC1 | 72% (inactive)
CN(C)c1ccc(C(=O)NC2CCSC2=O)cc1 (stereo unspecified) | 66% (inactive)
COC(=O)c1c(N)n(-c2ccc(OC)c(OC)c2)c2nc3ccccc3nc12 | 94% (inactive)
O=C(CCCCn1c(=O)c2ccccc2n(Cc2ccc(Cl)cc2)c1=O)NCc1ccccc1Cl | 97% (inactive)
COc1cccc(NC(c2nnc(-c3ccccc3)o2)c2ccc(F)cc2Cl)c1 (stereo unspecified) | 54% (inactive)
Cc1ccc(NC(=O)Cn2c(=O)n(CCc3ccccc3)c(=O)c3c4c(sc32)CCCC4)cc1C | 97% (inactive)
CCc1nnc(NC(=O)c2nc(SCc3cccc(C)c3)ncc2Cl)s1 | 5% (active)
COc1ccccc1CNS(=O)(=O)c1cc(-c2cc(C)no2)ccc1C | 102% (inactive)
COc1ccc(NC(=O)c2sc3nc(C(F)(F)F)cc(C)c3c2N)cc1OC | 140% (inactive)
CC(C)Cn1c(-c2ccc(S(=O)(=O)N3CCOCC3)cc2)csc1=Nc1cc(Cl)ccc1Cl | 82% (inactive)
CN(C(=O)c1ccccc1)C1CCS(=O)(=O)C1 (stereo unspecified) | 90% (inactive)
CCCCC(CC)CNC(=O)CCCc1nnc2n(CCC)c(=O)c3sccc3n12 (stereo unspecified) | 75% (inactive)
COc1ccc(C2=CC(c3cccc(C)c3)n3nnnc3N2)cc1 (stereo unspecified) | 84% (inactive)
Cc1ccc2onc(CC(=O)Nc3cccc(C(F)(F)F)c3)c2c1 | 54% (inactive)
CCc1ccc(O)c(C(=O)c2cnc3cc(-c4ccc(C)cc4)nn3c2)c1 | 89% (inactive)
CCCCSCCCNC(=O)c1c[nH]c2ccc(S(=O)(=O)Nc3cccc(OC)c3)cc2c1=O | 90% (inactive)
COc1ccc(OCCn2c(NC(=O)c3ccc(OC)cc3)nc3ccccc32)cc1 | -2% (active)
COC(=O)c1c(SCC(=O)Nc2cccc(C(F)(F)F)c2)[nH]c2ccccc2c1=O | 82% (inactive)
CC1OC(Nc2ccc(OC(F)(F)F)cc2)C(O)C(O)C1O (stereo unspecified) | 84% (inactive)
CCOc1ccc(Cn2nnc(C(=O)Nc3ccc(Cl)cc3)c2N)cc1 | 88% (inactive)

SMILES | survival
O=C(Cc1ccc(NC(=O)N2CCCCc3ccccc32)cc1)Nc1ccccc1Br | 73% (inactive)
CCc1ccc(S(=O)(=O)Nc2ccc3oc(C)c(C(=O)OCCOC)c3c2)cc1 | 32% (active)
CCOc1ccc(-c2n[nH]c3c2C(c2ccccc2OC)N(c2ccc(Br)cc2)C3=O)cc1 (stereo unspecified) | 69% (inactive)
O=C1CN(C(=O)COc2ccc(Cl)cc2)C(c2ccc(F)cc2)c2cc(Br)ccc2N1 (stereo unspecified) | 36% (active)
COc1ccc(CNS(=O)(=O)c2ccc3c(c2)C(C)(C)C(=O)N3C)cc1OC | 76% (inactive)
CC(=O)N1CCCc2cc(S(=O)(=O)N3CCCC(C(=O)Nc4cccc(F)c4)C3)ccc21 (stereo unspecified) | 87% (inactive)
O=C(C1CCC(CNS(=O)(=O)c2ccc(Br)s2)CC1)N1CCN(c2ccc(F)cc2)CC1 (stereo unspecified) | 74% (inactive)
COc1ccc(-n2ncc(C(=O)N3CCN(C(=O)c4ccco4)CC3)c2C2CCN(C(=O)OC(C)(C)C)CC2)cc1 | 86% (inactive)
O=C(c1ccc(F)cc1)N1CCN(CCc2ccncc2)CC1 | 84% (inactive)
CCc1ccc2[nH]c(=O)c(CN(CCCN3CCOCC3)C(=S)NC)cc2c1 | 88% (inactive)
O=C(c1cccs1)N1CCC(Cc2ccccc2)CC1 | 86% (inactive)
CCOC(=O)N1CCC(NC(=O)c2ccc3c(c2)N(Cc2ccccc2)C(=O)c2ccccc2S3(=O)=O)CC1 | 52% (inactive)
CCCCn1cc(S(=O)(=O)c2ccccc2)c(=O)c2cc(F)c(N3CCC(C)CC3)cc21 | 68% (inactive)
CCc1ccc(NC(=O)Cn2c(=O)n(CCCCC(=O)NCCc3ccccc3)c(=O)c3ccccc32)cc1 | 84% (inactive)
Cc1cc2c(cc1S(=O)(=O)CCC(=O)N1CCC(C)CC1)OCC(=O)N2 | 102% (inactive)
CCCCNc1nc(Oc2ccc(=O)n(C)n2)nc(N2CCOCC2)n1 | 81% (inactive)
O=C(O)c1cc(NC2(c3ccccc3)C(=O)c3ccccc3C2=O)ccc1Cl | 87% (inactive)
COc1ccc(Cn2c(CNC(=O)Cc3cccc([N+](=O)[O-])c3)nc3cccnc32)cc1 | -5% (active)
Cc1ccc2nc(NC(=O)CSc3nccn3-c3ccc(Cl)cc3)sc2c1 | 71% (inactive)
CC(C)C(=O)NS(=O)(=O)c1ccc(NC(=O)c2ccco2)cc1 | 90% (inactive)
